Records with an inconclusive call do not appear. Entries that show only a call come without a potency. Calls of active or inactive are those of the source. Calls follow the shape of the dose curve; as a rule, active = well fitted activation curve with a large enough effect; inconclusive = small, poorly fitted or top-dose-only effect; inactive = no such curve, though single readings can be large or run the other way.
Potency is read from the fitted curve at half-maximal effect.

The assay is described as follows: qHTS Assay for NPC1 Promoter Activators: Hit Validation Using Renila Luciferase Read-Out for NPC1. The conditions noted are these: Huh7 NPC1 promoter-luciferase reporter, luminescence, 24 h; series mostly up to 76.9 µM. In a few lines: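 Huh7 cells stably carrying NPC promoter-luciferase reporter, exposed to compound for 24 h at 37 deg C. Luminescence read 10 min after adding luciferase detection reagent at room temperature.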
Turning to `COC(=O)c1ccccc1NC(=O)c1ccc(-c2ccc(Br)cc2)o1`, the Potency result is “inactive”. As for `CC1CCc2sc(C(=O)NNC(=S)NC3CC3)cc2C1` (stereo not drawn), the entry is “inactive”; as for `O=C(CCCN1C(=O)C(c2ccccc2)Oc2cccnc21)Nc1ccccc1Cl` (stereo not drawn), “inactive”; as for `Cc1[nH]n(-c2cccc3ccccc23)c(=O)c1/C=N/c1sc2c(c1C#N)CCC2`, “inactive”. As for `C=CCc1ccc(OCCOCCNCCOC)c(OC)c1`, the entry is “inactive”. Next, `CC(=O)NC(=S)Nc1ccc2oc(-c3cc(F)c(F)cc3Cl)nc2c1`: “inactive”; `CCOC(=O)c1ccccc1NC(=O)CSc1nnc(Cc2cccn2C)n1-c1ccc(F)cc1`: 46.3 µM (active). Regarding `Cc1ccc2c(c1)sc1nc(=O)n(-c3ccccc3)c(=O)n12`, the Potency entry was “inactive”. `CCN(Cc1nc2cc(Cl)ccc2c(=O)[nH]1)C(=O)C1CC(=O)N(c2cccc3ccccc23)C1` (stereo not drawn): the Potency result is “inactive”. Next, `CCCCCCC(=O)Nc1ccc(C(=O)N/N=C/c2cccnc2)cc1`: “inactive”; `CCC(=O)Nc1cc(-c2cc3ccccc3oc2=O)ccc1OC`: “inactive”; `O=C(NCCSCc1c(F)cccc1Cl)c1ccc(CN2CCOCC2)cc1`: “inactive”. Next, `Cc1ccccc1NC(=O)CSc1ccc(-c2cccnc2)nn1`: “inactive”. Next, `Cc1ccc2nc(Nc3ccc(Cl)cc3)c3nncn3c2c1`: “inactive”; `COc1ccc(NC(=O)Nc2ccc(Cc3ccncc3)cc2)cc1OC`: “inactive”.

As to `CCN(C(=O)COC(=O)c1ccc(C=O)cc1)c1c(N)n(Cc2ccccc2)c(=O)[nH]c1=O`, the Potency result is “inactive”. As for `COc1ccccc1OCCCC(=O)NCc1ccco1`, the entry is “inactive”; as for `O=C(CCN1C(=O)c2ccccc2C1=O)Nc1ccc(-c2nc3ccccc3s2)cc1`, “inactive”.

The values are drawn from PubChem BioAssay AID720526 (National Center for Advancing Translational Sciences (NCATS), 2013).
